FMDV inh: foot and mouth disease virus antiviral activity; Potency, µM (series often up to 57.9 µM), for inactives: at the top dose activity change, negative = inhibition, hits mostly inhibitors; FMDV antiviral cell-based qHTS; 410,000 tested, 1.2% active; AID 1159524; calls by dose curve; tested in HEK293T cells; also: read-out not given here; potency is read from the fitted curve at half-maximal effect; nearly all actives have a fitted effect of over 45% in size
Vaccinia Venus: inhibitors of vaccinia virus (Venus reporter). Vaccinia virus Venus reporter expression, fluorescence. Potency, µM (highest dose often 36.5 µM), without a hit: at the top dose activity change, negative = inhibition, most hits filed as inhibitors. 330,000 tested, 0.46% active; calls by dose curve; tested in A549 cells; also: potency is read from the fitted curve at half-maximal effect; nearly all actives have a fitted effect of over 30% in size
HCMV inh: inhibitors of human cytomegalovirus. HFF cells, HCMV-luciferase reporter, 72 h; stronger effect = lower value. activity change, negative = inhibition, % at 57.5 µM. 410,000 tested, 4.5% active; in the data active = activity change below about -60%; inconclusive = no clear call, values can overlap the other calls; inactive = above about -39%
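Inhibition of viral replication was scored as loss of reporter luminescence in HFFs infected with HCMV-luciferase (MOI 1 PFU/cell) for 72 h; compounds tested at 2 doses, normalized to buffer and Salinomycin controls.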
MARV entry inh: blocks Marburg virus binding to or entry into cells; Marburg virus pseudotyped entry inhibition, cell reporter; Potency, µM (series often up to 37.8 µM), for the others: at the highest dose activity change, negative = inhibition, most hits filed as inhibitors; 300,000 tested, 1.8% active; AID 540276; calls by dose curve; tested in HEK293 cells; also: potency is read from the fitted curve at half-maximal effect
Lassa entry inh: Lassa virus entry inhibition | AID 540256 | Potency, µM (highest dose often 37.9 µM), without a hit: at the highest dose activity change, negative = inhibition, most hits filed as inhibitors | Lassa virus pseudotype entry inhibition, cell reporter | 300,000 tested, 1.2% active; calls by dose curve; tested in HEK293 cells; also: potency is read from the fitted curve at half-maximal effect; nearly all actives have a fitted effect of over 50% in size
VACV mCherry inh: inhibitors of vaccinia virus infection (mCherry reporter signal); Vaccinia virus mCherry reporter infection, fluorescence; Potency, µM (highest dose often 36.5 µM), for inactives: at the highest dose activity change, negative = inhibition, hits mostly inhibitors; 310,000 tested, 0.63% active; AID 720579; calls by dose curve; tested in A549 cells; also: potency is read from the fitted curve at half-maximal effect; nearly all actives have a fitted effect of over 35% in size
Active calls of the source: *; ! = repeats disagree; [ ] = dose if it differs, or a comment. Only some compounds are listed: those with a hit (about 6.5% of all), similar ones and a draw of the others. % is scaled to controls: 0 for no effect and ±100 for the full control effect.

`COc1ccc(C(C(=O)NC2CCCCC2)N(C(=O)CCl)c2ccc(OC)cc2)cc1` (centres undefined) gave FMDV inh 8.9µM*, Vaccinia Venus -17%, MARV entry inh -15%, Lassa entry inh -24% and VACV mCherry inh inactive.
CCOc1ccccc1C(=O)Nc1cnn(Cc2ccc(F)cc2)c1 was read as FMDV inh -10%, Vaccinia Venus -27%, HCMV inh -63*, MARV entry inh inconclusive, Lassa entry inh -10% and VACV mCherry inh inconclusive.
Cc1cccc(C)c1OCCOC(=O)c1n[nH]c2ccccc12 was read as FMDV inh -6%, Vaccinia Venus -18%, HCMV inh inconclusive, MARV entry inh inconclusive, Lassa entry inh -27%[46.1 µM] and VACV mCherry inh inactive.
`Cc1cc(C(F)(F)F)nn1CC(=O)NC[C@H]1CCCO1` gave MARV entry inh 3%.
`CCc1ccccc1Nc1nn2c(=O)c3ccc(C(=O)NC4CCCCC4)cc3nc2s1` gave FMDV inh -22%, Vaccinia Venus -28%, HCMV inh 4, Lassa entry inh 24%[46.1 µM] and VACV mCherry inh -24%.
For Cc1cc(Nc2cccc(Cl)c2)nc2ccc(NC(=O)Cc3ccc(Cl)cc3)cc12 the results were FMDV inh -29%, Vaccinia Venus inconclusive, HCMV inh -104*, Lassa entry inh -21%[46.1 µM] and VACV mCherry inh -26%.
CC1CCN(c2nc(-c3cccnc3)nc3scc(-c4ccccc4)c23)CC1 was read as FMDV inh -4% and HCMV inh 35.
`CCN(CC)S(=O)(=O)c1ccc(N2CCN(CCOc3ccc(OC)cc3)CC2)nc1` gave FMDV inh 9%, Vaccinia Venus -13%, HCMV inh -77*, MARV entry inh 11µM*, Lassa entry inh -20%[46.1 µM] and VACV mCherry inh inconclusive.
Cn1ncc2c(Nc3ccc(Cl)cc3)ncnc21 was read as FMDV inh 56% and HCMV inh active.
Screening COc1cc2nc(NC(=O)c3ccc(S(=O)(=O)N4CCOCC4)cc3)sc2cc1OC returned FMDV inh -10%, Vaccinia Venus 0%, HCMV inh -14, Lassa entry inh -2%[46.1 µM] and VACV mCherry inh -6%.
O=C(c1ccc(F)cc1)N(c1ccccc1F)C(CCc1ccccc1)c1nc2ccccc2[nH]1 (centres undefined) was read as HCMV inh 11.
`Cc1ccc2c(=O)cc(C(=O)NCc3ccccc3)oc2c1` gave FMDV inh -17%, Vaccinia Venus -12%, HCMV inh -16, MARV entry inh -12%[46.1 µM], Lassa entry inh -25%[46.1 µM] and VACV mCherry inh -7%.
`O=C(CN1CCCCCCC1)Nc1cccc(Cl)c1Cl` gave FMDV inh -4% and HCMV inh -65*.
`CCOC(=O)C1=C(CN2CCCCC2)NC(=O)NC1c1cc(C)ccc1C` (centres undefined) gave FMDV inh inconclusive, Vaccinia Venus -9%, HCMV inh 1, MARV entry inh 9.2µM*, Lassa entry inh -25%[46.1 µM] and VACV mCherry inh -12%.
For O=C(c1ccc(S(=O)(=O)N2CCc3ccccc3C2)cc1)N1CCCCC1 the results were FMDV inh -24% and HCMV inh -62*.
For COc1ccc(CNC(=O)c2nc(Cn3nc(C)c(Br)c3C)no2)cc1OC the results were FMDV inh -17%, Vaccinia Venus -1%, HCMV inh -8, MARV entry inh inconclusive, Lassa entry inh -6%[46.1 µM] and VACV mCherry inh 2%.
`COc1ccc(-c2csc(NC(=O)COC(=O)Cc3ccccc3)n2)cc1OC` gave MARV entry inh -1% and Lassa entry inh 4%.
CC1(Cc2ccc3ccccc3n2)C(=O)Nc2ccc(OC(F)(F)F)cc21 (centres undefined) was read as FMDV inh -21%, Vaccinia Venus -18%, HCMV inh -98* and VACV mCherry inh 28%.
Screening CC1(C)CC(=O)c2cc(C(=O)O)c(=O)n(-c3ccccc3)c2C1 returned FMDV inh 4%, HCMV inh -22, MARV entry inh inconclusive and Lassa entry inh -2%.
COCCn1c(SCc2ccc(C(=O)OC)o2)nc2ccccc2c1=O was read as Vaccinia Venus 0%, HCMV inh 25, MARV entry inh -9%, Lassa entry inh -12% and VACV mCherry inh -9%.
For COC(=O)C(O)(c1ccccc1)C(Nc1ccc(OC)cc1)c1ccc(Cl)cc1 (centres undefined) the results were HCMV inh -3.
Screening Cc1cc(-c2ccc(C)c(S(=O)(=O)NCc3ccc(Br)cc3)c2)on1 returned FMDV inh -7% and HCMV inh -64*.
Screening Cc1c(C(=O)C(=O)NCCC2=CCCCC2)c2ccccc2n1C returned FMDV inh 20%, Vaccinia Venus -9%, HCMV inh -62*, MARV entry inh 4%, Lassa entry inh 12% and VACV mCherry inh -12%.
For CCOc1ncccc1C(=O)NCCc1c[nH]c2ccccc12 the results were FMDV inh 3%, Vaccinia Venus -14%, HCMV inh -66*, MARV entry inh 15%[46.1 µM], Lassa entry inh 14% and VACV mCherry inh -11%.
Screening Fc1ccc(NC(=S)Nc2cc(-c3ccccc3)[nH]n2)cc1Cl returned FMDV inh -13%, Vaccinia Venus -9%, HCMV inh -32, MARV entry inh inconclusive, Lassa entry inh inconclusive and VACV mCherry inh -13%.
Screening Cc1[nH]nc(-c2cccnc2)c1N=NN(C)C returned FMDV inh inconclusive, Vaccinia Venus inconclusive, HCMV inh 62, MARV entry inh 7.1µM*, Lassa entry inh inconclusive and VACV mCherry inh inconclusive.
`O=C(c1cccc([N+](=O)[O-])c1)N1CCN(c2ncccn2)CC1` gave FMDV inh 6% and HCMV inh -28.
O=C1NC(=Nc2ccccc2)S/C1=C\c1ccccc1 was read as FMDV inh 70% and HCMV inh -86*.

Compound activity deposited in PubChem BioAssay by National Center for Advancing Translational Sciences (NCATS).
